In the library only some 7.9% were active in any assay of this set; here they are far more common.
HT1080NT lethal – kills 2HG-producing HT-1080-NT fibrosarcoma cells; HT-1080-NT fibrosarcoma viability, CellTiter-Glo ATP luminescence, 48 h; Potency, µM (top dose mostly 46.1 µM), for inactives: top-dose activity, negative = less viability, most hits filed as cytotoxic; actives 1.6% (n = 360,000); AID 686970;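 further: NT is the 2HG producing partner of a matched IDH1 knockdown line; 0% = DMSO-treated cells and -100% = media-only wells without cells; nearly all actives have a fitted effect of over 55% in size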
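HT-1080-NT fibrosarcoma cells (2HG-overproducing), 750 cells/well in RPMI with 5% FBS, dosed after 2 h and incubated 48 h at 37C. CellTiter-Glo luminescence normalized to DMSO and no-cell wells; concentration-response curves fitted and classed.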
KB-V1 cytotox – KB-V1 MDR subline cytotoxicity | actives 3.4% (n = 400,000) | AID 1347076 | Potency, µM (highest dose often 46.1 µM), usual class: cytotoxic | KB-V1 MDR cells viability, CellTiter-Glo, 72 h; further: on the % scale 0 is the no-effect control and ±100 the full control effect; nearly all actives have a fitted effect of over 60% in size
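qHTS viability screen in drug-selected KB-V1 MDR cells: 72 h compound treatment at 37 degrees C, ATP luminescence end point.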
KB-3-1 tox – kills parental KB-3-1 adenocarcinoma cells; actives 1.4% (n = 400,000); AID 1347075; KB-3-1 viability, CellTiter-Glo ATP luminescence, 72 h; Potency, µM (top dose mostly 46.1 µM), usual class: cytotoxic; further: on the % scale 0 is the no-effect control and ±100 the full control effect; nearly all actives have a fitted effect of over 60% in size
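Viability of parental KB-3-1 cells, measured by CellTiter-Glo luminescence, followed a 72 h incubation at 37 °C with pinned compounds in phenol-red-free DMEM containing 10% FBS.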
HT1080 IDH1KD tx – HT-1080 IDH1 knockdown cell toxicity (counter line). HT-1080 IDH1 knockdown viability, ATP luminescence, 48 h. Potency, µM (doses to about 46.1 µM), for inactives: at the top dose activity, negative = toxicity, actives largely listed as cytotoxic. actives 2% (n = 360,000). AID 686971;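 further: 0% = DMSO wells and -100% = cell-free medium wells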
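Using the IDH1-knockdown HT-1080 line run in the same batch and compound series as the NT line, viability after 48 h at 37 °C was determined by CellTiter-Glo luminescence and expressed as % activity.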
MCF10A rerep – induces DNA re-replication in MCF 10a normal breast cells; MCF 10A DNA re-replication, Hoechst nuclear intensity, 48 h; Potency, µM (series often up to 46.1 µM), for inactives: top-dose activity, positive = re-replication, actives largely listed as activators; actives 2.9% (n = 350,000); AID 624296; further: % of control where 0% means no effect; nearly all actives have a fitted effect of over 50% in size
SW480 rerep – induces DNA re-replication in SW480 colon adenocarcinoma cells. SW480 DNA re-replication, Hoechst DNA content imaging, 48 h. Potency, µM (top dose mostly 46.1 µM), for the others: at the top dose re-replication activation, usual class: activators. actives 1.8% (n = 340,000). AID 624297; further: % of control where 0% means no effect; nearly all actives have a fitted effect of over 55% in size
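Quantitative HTS format with DMSO vehicle controls; 48 hr drug incubation at 37 C, then 40 min Hoechst staining and scanning imager measurement at 405 nm excitation.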
* marks the source's active call; other numbers are inactive results; i = inactive; ? = inconclusive; . = no result given; [ ] = dose if it differs, or a comment. The call rests on the fitted dose curve; in most records, active means well fitted curve in the direction sought with a large enough effect; inconclusive means small, poorly fitted or top-dose-only effect, or another doubt; inactive means no such curve, though single readings can be large; an effect the other way counts as inactive or inconclusive. Potency means the concentration at half of the fitted maximal effect.

SMILES | HT1080NT lethal | KB-V1 cytotox | KB-3-1 tox | HT1080 IDH1KD tx | MCF10A rerep | SW480 rerep
COc1ccc2cc1Oc1ccc(cc1)C[C@H]1c3c(cc4c(c3Oc3cc5c(cc3OC)CCN(C)[C@@H]5C2)OCO4)CCN1C | 16µM* | ? | ? | 21µM* | ? | ?
CN1CCN(c2ccc(NC(=O)c3cccc(OCc4ccccc4)c3)cc2)CC1 | 21µM* | i | i | 18µM* | 0% | ?
COc1ccc2cc3cc(C(=O)Nc4ccccc4N4CCN(C)CC4)oc3nc2c1 | 2% | 12µM* | ? | 7% | ? | ?
CC1CCc2c(sc(NC(=O)CCCOc3ccccc3)c2C(N)=O)C1 (stereo unspecified) | . | i | i | . | . | .
Cn1nnnc1Sc1ncnc2scc(-c3cccc(C(F)(F)F)c3)c12 | . | ? | ? | . | 3.3µM* | ?
COC(=O)CN1C(=S)N(c2ccc(Cl)cc2)C(=O)C1CC(=O)Nc1ccc(Cl)cc1 (stereo unspecified) | ? | i | i | ? | ? | -3%
COc1ccc(OC)c(-c2noc(N3CCN(c4ccc(Cl)cc4)CC3)n2)c1 | . | i | i | . | . | .
Cc1ccc(NC(=O)/C=C/c2ccc(S(=O)(=O)N3CCOCC3)cc2)cc1S(=O)(=O)N(C)C | ? | i | ? | 26µM* | 13% | ?
CN(C)S(=O)(=O)c1ccc(N2CCCC2)c(C(=O)Nc2ccc(F)cc2F)c1 | 2% | i | i | 2% | 1% | -3%
O=C(Nc1ccccc1N1CCOCC1)c1ccc2ccccc2c1 | 0% | i | i | 1% | 7% | 26%
CCN1C(=O)/C(=C\C=C\c2ccccc2[N+](=O)[O-])SC1=S | -4% | ? | ? | -25% | 4.1µM* | ?
Cc1cccc(NC(=O)CCc2nc3sc4c(c3c(=O)[nH]2)CCCC4)n1 | -10% | i | i | -28% | ? | 3%
Cc1cc(NC(=O)c2ccccc2NS(=O)(=O)c2c(C)c(C)cc(C)c2C)no1 | -9% | i | i | 9%[9.24 µM] | 12µM* | 9.2µM*
Cc1ccc(Cl)cc1NC(=O)C(NS(=O)(=O)c1ccc2c(c1)CCC(=O)N2)c1ccccc1 (stereo unspecified) | . | i | i | . | . | .
O=C(O)CSc1cc(NS(=O)(=O)c2cccc([N+](=O)[O-])c2)c2ccccc2c1O | 13µM* | 5.8µM* | ? | 18µM* | 2.1µM* | 21µM*
Oc1ccc(Br)cc1-c1nc2cnccn2c1NC1CCCCC1 | ? | i | i | -18% | 8% | ?
Cc1ccc(C(=O)c2cc([N+](=O)[O-])ccc2N2CCOCC2)c(C)c1 | ? | 0.58µM* | 1µM* | ? | 0.92µM* | 0.13µM*
Cc1csc(SCC(=O)Nc2cc(F)ccc2C)n1 | 11% | ? | i | 6% | . | .
Cc1ccc(/C=N/Nc2nc3ccccc3[nH]2)s1 | 1% | 15µM* | i | -7% | ? | ?
O=C(Cc1cccs1)Nc1nc(-c2ccccc2)cs1 | -28% | 16µM* | ? | ? | ? | -3%
CCc1c(C)nc2ncnn2c1N1CCC(C(=O)NCc2cccc(OC)c2)CC1 | 5% | 23µM* | ? | ? | 0% | -8%
COc1cc2nc(N3CCCN(C)CC3)nc(NC3CCCCC3)c2cc1OC | 18µM* | . | . | ? | . | .

Screening results (PubChem)
